Experimental data taken from the antibiotic and cytotoxicity screens of Wong et al. (2023).
About 1,500 (3.8%) of roughly 39,000 compounds were called active. For the sample, actives were picked, then their nearest neighbours and some compounds at random.

The compounds below were run on HSkMC (human skeletal muscle cells) (assay: cytotoxicity call (relative viability < 0.9)). Details: 10 µM.
For CC(=O)N[C@H]1[C@H](O[C@H]2CC[C@]3(C)[C@H]4CC=C5[C@@H]6CC(C)(C)CC[C@]6(C(=O)O[C@H]6OC[C@@H](O)[C@@H](O)[C@@H]6O)[C@@H](O)C[C@@]5(C)[C@]4(C)CC[C@H]3C2(C)C)O[C@H](CO[C@H]2OC[C@@H](O)[C@@H](O[C@H]3OC[C@@H](O)[C@@H](O)[C@@H]3O)[C@@H]2O)[C@@H](O[C@@H]2O[C@@H](C)[C@H](O)[C@@H](O)[C@H]2O[C@@H]2O[C@@H](C)[C@H](O)[C@@H](O)[C@H]2O)[C@@H]1O, the cytotoxicity call was “inactive”.
COc1cc(Nc2ncc3c(n2)-c2ccc(Cl)cc2C(c2c(F)cccc2OC)=NC3)ccc1C(=O)O was tested, and the cytotoxicity call was “active”.
COc1ccc(CN(C)C[C@H]2Oc3c(NC(=O)Nc4ccc(C(F)(F)F)cc4)cccc3C(=O)N([C@@H](C)CO)C[C@H]2C)cc1 was tested, and the cytotoxicity call was “inactive”.
For C[C@H](CO)N1C[C@H](C)[C@H](CN(C)C(=O)Nc2cccc3ccccc23)Oc2c(NC(=O)NC3CCCCC3)cccc2C1=O, the cytotoxicity call was “inactive”.
For Cc1ccc(S(=O)(=O)N(C)C[C@H]2Oc3c(NC(=O)C4CC4)cccc3C(=O)N([C@@H](C)CO)C[C@H]2C)cc1, the cytotoxicity call was “inactive”.
For CC(C)CC(NC(=O)C(C)NC(=O)CNC(=O)C(NC=O)C(C)C)C(=O)NC(C)C(=O)NC(C(=O)NC(C(=O)NC(C(=O)NC(Cc1c[nH]c2ccccc12)C(=O)NC(CC(C)C)C(=O)NC(Cc1c[nH]c2ccccc12)C(=O)NC(CC(C)C)C(=O)NC(Cc1c[nH]c2ccccc12)C(=O)NC(CC(C)C)C(=O)NC(Cc1c[nH]c2ccccc12)C(=O)NCCO)C(C)C)C(C)C)C(C)C (configuration not stated) [GRAMICIDIN (gramicidin A shown) ], the cytotoxicity call was “active”.
For COc1ccccc1CNC(=O)C[C@H]1C[C@H]2c3cc(NC(=O)C4CCOCC4)ccc3O[C@H]2[C@@H](CO)O1, the cytotoxicity call was “inactive”.
With COc1ccccc1C#Cc1ccc2c(c1)O[C@H](CN(C)Cc1ccncc1)[C@H](C)CN([C@@H](C)CO)S2(=O)=O the cytotoxicity call was “inactive”.
For O=C(Nc1ccc(C(F)(F)F)cc1)Nc1ccc2c(c1)[C@H]1C[C@H](CC(=O)N3CCc4ccccc4C3)O[C@H](CO)[C@H]1O2, the cytotoxicity call was “active”.
With C[C@@H]1CCCCO[C@H](CN(C)C(=O)c2ccccc2)[C@H](C)CN([C@@H](C)CO)C(=O)c2cc(NC(=O)Cc3ccccc3)ccc2O1 the cytotoxicity call was “inactive”.
With C[C@@H]1CCCCO[C@@H](CN(C)Cc2ccc3c(c2)OCO3)[C@@H](C)CN([C@H](C)CO)C(=O)c2cc(NS(=O)(=O)c3ccc(Cl)cc3)ccc2O1 the cytotoxicity call was “inactive”.
For C[C@@H]1CN([C@@H](C)CO)C(=O)c2cc(NC(=O)Nc3ccc(C(F)(F)F)cc3)ccc2O[C@@H](C)CCCCO[C@@H]1CN(C)Cc1ccc2c(c1)OCO2, the cytotoxicity call was “inactive”.
For COc1ccccc1C#Cc1cnc2c(c1)C(=O)N([C@H](C)CO)C[C@@H](C)[C@H](CN(C)S(=O)(=O)c1cn(C)cn1)O2, the cytotoxicity call was “active”.
NC(=O)C1CCCN1C(=O)C(Cc1c[nH]cn1)NC(=O)C1CCC(=O)N1 (configuration not stated) was tested, and the cytotoxicity call was “inactive”.
With Cc1cccc2ccccc12 the cytotoxicity call was “inactive”.
C[C@@H]1CCCCO[C@H](CN(C)Cc2ccc3c(c2)OCO3)[C@@H](C)CN([C@H](C)CO)C(=O)c2cc(NS(=O)(=O)c3ccccc3)ccc2O1 was tested, and the cytotoxicity call was “inactive”.
In the case of CO[C@@H]1CN(C)C(=O)c2ccc(NC(=O)CC(F)(F)F)cc2OC[C@H](C)N(C(=O)C2CCOCC2)C[C@H]1C, the cytotoxicity call was “inactive”.
C[C@@H]1CN([C@H](C)CO)C(=O)c2cccc(NC(=O)Nc3ccccc3)c2O[C@H]1CN(C)Cc1ccc(C(F)(F)F)cc1 was tested, and the cytotoxicity call was “active”.
In the case of Cc1cc(C(=O)Nc2cccc3c2O[C@@H](CN(C)S(C)(=O)=O)[C@@H](C)CN([C@@H](C)CO)C3=O)n(C)n1, the cytotoxicity call was “inactive”.
For Cc1ccc(S(=O)(=O)Nc2ccc3c(c2)C(=O)N([C@H](C)CO)C[C@H](C)[C@H](CN(C)Cc2ccc(C(F)(F)F)cc2)OCCCC[C@H](C)O3)cc1, the cytotoxicity call was “active”.
For COC(=O)[C@@H](NC(=O)Cn1cc(COc2ccccc2/C=C(C)/C=C/C(=O)NO)nn1)c1ccccc1, the cytotoxicity call was “inactive”.
C[C@H](CO)N1C[C@H](C)[C@H](CN(C)C(=O)Nc2ccc(F)cc2)Oc2ccc(NC(=O)Nc3ccc(C(F)(F)F)cc3)cc2C1=O was tested, and the cytotoxicity call was “inactive”.
For O=C1OC2(c3ccc(O)cc3Oc3cc(O)ccc32)c2ccccc21, the cytotoxicity call was “inactive”.
With NC(=O)CC(N)=S the cytotoxicity call was “inactive”.
For Cc1cc2nc3ccc(N(C)C)cc3[s+]c2cc1N.[Cl-], the cytotoxicity call was “active”.
For C[C@@H]1CCCCO[C@@H](CN(C)C(=O)Nc2ccc3c(c2)OCO3)[C@@H](C)CN([C@@H](C)CO)C(=O)c2cc(NC(=O)NC3CCCCC3)ccc2O1, the cytotoxicity call was “inactive”.
C[C@H]1CN([C@@H](C)CO)C(=O)c2cccc(NC(=O)Nc3ccc(C(F)(F)F)cc3)c2O[C@H]1CN(C)C(=O)Nc1cccc2ccccc12 was tested, and the cytotoxicity call was “inactive”.
In the case of C[C@H]1CCCCO[C@@H](CN(C)Cc2ccc3c(c2)OCO3)[C@@H](C)CN([C@@H](C)CO)C(=O)c2cc(NC(=O)Nc3cccc4ccccc34)ccc2O1, the cytotoxicity call was “active”.
C[C@@H]1CN([C@H](C)CO)C(=O)c2cc(NC(=O)CCCCCC(=O)Nc3ccccc3N)ccc2O[C@@H]1CN(C)C(=O)Nc1ccccc1 was tested, and the cytotoxicity call was “inactive”.
C[C@@H]1CN([C@H](C)CO)C(=O)c2cc(NS(=O)(=O)c3cn(C)cn3)ccc2O[C@@H]1CN(C)C(=O)Nc1ccc2c(c1)OCO2 was tested, and the cytotoxicity call was “inactive”.
O=C(C[C@H]1C[C@H]2c3cc(NC(=O)NC4CCCC4)ccc3O[C@H]2[C@H](CO)O1)NCc1ccc(-c2ccccc2)cc1 was tested, and the cytotoxicity call was “inactive”.
O=C(C[C@H]1C[C@H]2c3cc(NC(=O)Nc4ccccc4F)ccc3O[C@H]2[C@@H](CO)O1)NCc1ccc(Oc2ccccc2)cc1 was tested, and the cytotoxicity call was “active”.
For O=C(O)c1ccc(N2CCCS2(=O)=O)cc1, the cytotoxicity call was “inactive”.
Cc1ccc(S(=O)(=O)N(C)C[C@@H]2OCCCC[C@H](C)Oc3ccc(NS(=O)(=O)c4ccc(Cl)cc4)cc3C(=O)N([C@H](C)CO)C[C@@H]2C)cc1 was tested, and the cytotoxicity call was “inactive”.
CO[C@@H](CN(C)S(=O)(=O)c1cccc(Cl)c1)[C@@H](C)CN([C@@H](C)CO)S(=O)(=O)c1ccc(Cl)cc1 was tested, and the cytotoxicity call was “inactive”.
C[C@@H]1CN([C@H](C)CO)C(=O)c2cccc(NC(=O)Nc3ccc(C(F)(F)F)cc3)c2O[C@H]1CN(C)C(=O)Nc1ccc(C(F)(F)F)cc1 was tested, and the cytotoxicity call was “inactive”.
With C[C@@H]1CN([C@H](C)CO)S(=O)(=O)c2ccc(C3=CCCC3)cc2O[C@@H]1CN(C)C(=O)c1cnccn1 the cytotoxicity call was “inactive”.
C[C@H]1CN([C@@H](C)CO)S(=O)(=O)c2ccc(/C=C/c3ccccc3)cc2O[C@@H]1CN(C)C(=O)Nc1cc(F)ccc1F was tested, and the cytotoxicity call was “inactive”.
For O=C(NOCCO)c1cc(CN2OCCCC2=O)c(F)c(F)c1Nc1ccc(I)cc1F, the cytotoxicity call was “inactive”.
CC(C)(C)c1cc(C(=O)NN)no1 was tested, and the cytotoxicity call was “inactive”.
In the case of C[C@H]1CN([C@@H](C)CO)C(=O)Cc2cc(NC(=O)Nc3ccc4c(c3)OCO4)ccc2O[C@H]1CN(C)Cc1ccc(-c2ccccc2)cc1, the cytotoxicity call was “inactive”.
C[C@H]1CN([C@@H](C)CO)C(=O)Cc2cc(NC(=O)Nc3ccccc3)ccc2O[C@@H]1CN(C)Cc1ccc(Cl)c(Cl)c1 was tested, and the cytotoxicity call was “active”.
For C[C@@H]1CN([C@H](C)CO)C(=O)c2cc(NC(=O)c3ccncc3)ccc2O[C@@H](C)CCCCO[C@H]1CN(C)C(=O)Nc1cccc2ccccc12, the cytotoxicity call was “active”.
In the case of C=CCC[C@H](Cc1ccc(F)cc1)C(=O)OC[C@H]1CCCN1C(=O)[C@H](CC=C)CC(=O)N(CCO)Cc1ccccc1, the cytotoxicity call was “inactive”.
With Cc1ccc(S(=O)(=O)N(C)C[C@H]2Oc3ncc(C#CCC(C)C)cc3C(=O)N([C@@H](C)CO)C[C@H]2C)cc1 the cytotoxicity call was “inactive”.
C[C@@H]1CN([C@H](C)CO)S(=O)(=O)c2ccc(C#Cc3ccc(F)cc3)cc2O[C@H]1CN(C)C(=O)CN(C)C was tested, and the cytotoxicity call was “inactive”.
In the case of COCCOC(=O)N1C(=O)[C@@]2(c3cc(C#CC4=CCCCC4)ccc31)[C@H](c1ccc(OCCO)cc1)N1[C@H](c3ccccc3)[C@H](c3ccccc3)OC(=O)[C@H]1[C@@H]2C(=O)N1CCc2cc(OC)c(OC)cc2C1, the cytotoxicity call was “inactive”.
In the case of OC[C@@H]1CC[C@@H]2O[C@H](CCc3ccc(C#Cc4ccccc4)cc3)[C@@H](n3cc(-c4ccccc4)nn3)C[C@@H]2O1, the cytotoxicity call was “active”.
For CC(C)NC(=O)N(C)C[C@H]1Oc2c(NS(=O)(=O)c3ccc(Cl)cc3)cccc2C(=O)N([C@H](C)CO)C[C@@H]1C, the cytotoxicity call was “inactive”.
For COc1cccc(-c2cnc3c(c2)C(=O)N([C@H](C)CO)C[C@H](C)[C@H](CN(C)S(=O)(=O)c2cccs2)O3)c1, the cytotoxicity call was “inactive”.
In the case of CC1=CC(=O)c2ccccc2C1=O, the cytotoxicity call was “inactive”.
In the case of Cn1c(=O)c2c(ncn2CC(=O)O)n(C)c1=O, the cytotoxicity call was “inactive”.
With COCC#Cc1ccc([C@H]2[C@@H](CO)N3C(=O)CN(C(=O)c4cccnc4)C[C@@H]23)cc1 the cytotoxicity call was “inactive”.
In the case of C[C@H](CO)N1C[C@H](C)[C@H](CN(C)Cc2ccc(Cl)c(Cl)c2)Oc2ccc(NC(=O)NC3CCCCC3)cc2CC1=O, the cytotoxicity call was “inactive”.
With COc1ccccc1NC(=O)N(C)C[C@@H]1OCc2ccccc2-c2c(n(C)c3ccccc23)C(=O)N([C@@H](C)CO)C[C@H]1C the cytotoxicity call was “inactive”.
With Cc1noc(C)c1NC(=O)Nc1ccc2c(c1)C(=O)N([C@@H](C)CO)C[C@@H](C)[C@H](CN(C)Cc1ccc(C(F)(F)F)cc1)O2 the cytotoxicity call was “inactive”.
CCOC(=O)c1cn2cn[nH]c2nc1=O was tested, and the cytotoxicity call was “inactive”.
In the case of C[C@H](CO)N1C[C@H](C)[C@@H](CN(C)S(=O)(=O)c2cccs2)Oc2c(NC(=O)c3cnccn3)cccc2C1=O, the cytotoxicity call was “inactive”.
COc1ccc(S(=O)(=O)Nc2ccc3c(c2)C(=O)N([C@@H](C)CO)C[C@H](C)[C@@H](CN(C)C(=O)Nc2ccc(F)cc2)OCCCC[C@H](C)O3)cc1 was tested, and the cytotoxicity call was “inactive”.
CC(C)(C)C(=O)N1CCNCC1 was tested, and the cytotoxicity call was “inactive”.
With C[C@@H]1CCCCO[C@@H](CN(C)Cc2ccc(C(F)(F)F)cc2)[C@@H](C)CN([C@@H](C)CO)C(=O)c2cc(NC(=O)Nc3ccc(C(F)(F)F)cc3)ccc2O1 the cytotoxicity call was “active”.
For COc1ccc(NC(=O)N(C)C[C@@H]2OCc3ccccc3-c3c(n(C)c4ccccc34)C(=O)N([C@H](C)CO)C[C@H]2C)cc1, the cytotoxicity call was “inactive”.
With CCCCc1oc2ccc(NS(C)(=O)=O)cc2c1C(=O)c1ccc(OCCCN(CCCC)CCCC)cc1.Cl the cytotoxicity call was “active”.
In the case of C[C@H]1CCCCO[C@H](CN(C)Cc2ccc(C(F)(F)F)cc2)[C@@H](C)CN([C@@H](C)CO)C(=O)c2cc(NC(=O)Nc3ccccc3)ccc2O1, the cytotoxicity call was “active”.
In the case of C[C@@H]1CN([C@H](C)CO)C(=O)c2cc(C3=CCCC3)cnc2O[C@@H]1CN(C)C(=O)c1ccc2c(c1)OCO2, the cytotoxicity call was “inactive”.
For COc1ccc(S(=O)(=O)Nc2ccc3c(c2)C(=O)N([C@H](C)CO)C[C@H](C)[C@@H](CN(C)Cc2ccc(Cl)c(Cl)c2)O3)cc1, the cytotoxicity call was “inactive”.
With C[C@@H]1CCCCO[C@@H](CN(C)Cc2ccc(Cl)c(Cl)c2)[C@H](C)CN([C@H](C)CO)C(=O)c2cc(NS(=O)(=O)c3ccc(Cl)cc3)ccc2O1 the cytotoxicity call was “active”.
For C[C@H](CO)N1C[C@H](C)[C@H](CN(C)S(=O)(=O)c2ccccc2)OCCCC[C@H](C)Oc2ccc(NC(=O)NC3CCCCC3)cc2C1=O, the cytotoxicity call was “inactive”.
For C[C@H](CO)N1C[C@H](C)[C@H](CN(C)S(=O)(=O)c2ccccc2)OCCCC[C@H](C)Oc2ccc(NS(C)(=O)=O)cc2C1=O, the cytotoxicity call was “inactive”.
For C[C@@H]1CN([C@@H](C)CO)C(=O)c2cc(NC(=O)Nc3ccc(F)cc3)ccc2O[C@@H](C)CCCCO[C@@H]1CN(C)Cc1ccc2c(c1)OCO2, the cytotoxicity call was “inactive”.
With c1ccc([C@@H]2Oc3ccccc3[C@@H]3Oc4ccccc4C[C@@H]23)cc1 the cytotoxicity call was “inactive”.
In the case of C[C@H](CO)N1C[C@H](C)[C@@H](CN(C)S(C)(=O)=O)Oc2ccc(NC(=O)Nc3ccc(F)cc3)cc2C1=O, the cytotoxicity call was “inactive”.
